Among all 5,500 compounds or so, about 2,000 (36%) were called active. About 18% were inconclusive and are not listed. Cut-off read from the data, not from the text of the source: active = normalized growth mostly below about 0.91 (no sharp cut-off); inconclusive = no clear call, values can overlap the other calls; inactive = mostly above about 0.92. This is one part of the list.
Experiment: chemical genetic growth profiling, strain panel (AID 1159580);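 note: tested at 20 µM; growth read once vehicle control cultures reached saturation at 30 °C; 1 = growth at the plate median or of vehicle wells; lower values mean less growth of the strain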
Details: S. cerevisiae deletion strains, growth OD

Measured: normalized growth

COc1[nH]c2ccc(F)cc2c1C(=O)OCC1CCN(CCNS(C)(=O)=O)CC1
inactive: locus YAL040C, strain CLN3, active compounds read low 0.958 | locus YCL061C, strain MRC1 (second series), active compounds read low 0.994 | locus YDR150W, strain NUM1, active compounds read low 0.986 | locus YDR363W, strain ESC2, active compounds read low 0.995 | locus YER002W, strain NOP16, active compounds read low 1.01 | locus YGR078C, strain PAC10, active compounds read low 1.02 | locus YJR075W, strain HOC1, active compounds read low 1.01 | locus YNL153C, strain GIM3, active compounds read low 1.01 | locus YNL175C, strain NOP13, active compounds read low 1 | locus YNL197C, strain WHI3, active compounds read low 1.02 | locus YNL224C, strain SQS1, active compounds read low 1.01 | locus YOR083W, strain WHI5 (second series), active compounds read low 0.993 | locus YPL241C, strain CIN2, active compounds read low 1.01
